# Data: the OligoGym collection
# Target: NAGA
# Experiment: pooled miR-30 sensor sort-seq; sequence = guide strand
# Settings: shRNA
# Further: reference of the scale not given here.
row,Sequence,sensor-assay potency score (higher = more potent)
1,TTGCTCAGCAACGTCTGTGGGG,-0.463
2,TTGTCCAGCATCAGCACCTGGG,-0.84
3,TTGATGATCACTGTGAAGTTGG,0.614
4,TTGATTTTGATCATGAGTGGAT,0.182
5,TTGAGCATGTCTACCTTCCACT,-1.03
6,TTTTCCTTGTGAATCCTGCGTC,0.331
7,TGAAGTTGGTTTCATCTCGGAG,-0.453
8,TTCGATGAGAGATTTTTCCTTG,0.59
9,TTCGAAAACTTCCAAATCCTGA,-0.213
10,TTGTCCAGTGTGGTGCCTGGGT,-0.646
11,TTGGACAGGGCATAGAACCTGG,-0.532
12,TCATATATCACAGACCCGGTGA,-0.0849

# Target: NAGPA
# Experiment: as above
# Settings: shRNA
row,Sequence,sensor-assay potency score (higher = more potent)
1,TGTGTCTCGTCACACTCTGTGG,-1.05
2,TTTCAGCAGGAACTCCGCCATT,-1.66
3,TTCATGCGGAAGAAGCCGCCGT,-0.589
4,TCTCGTCACACTCTGTGGCTTG,0.00905
